In PubChem BioAssay AID602123 (The Scripps Research Institute Molecular Screening Center, 2011):
Several values for one entry are separate records, joined by “and”; a condition that tells them apart may be missing. Equal entries are not always repeated. Hit rate of the full screen: of about 360,000 compounds, about 1,500 (0.42%) were called active. This is one part of a sample in which actives are shown more often than they occur. A number with no mark means an inactive call. Rule as the data show it: active = inhibition above about 13% (passing the limit was not always enough); inactive = the rest.

What follows are molecules tested against Lon protease (Escherichia coli (strain K12)) (UniProt P0A9M0) (assay: inhibitors of E. coli Lon protease, primary screen, biochemical, fluorescence polarization (AID 602123;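 also: 0% = enzyme with probe and DMSO and 100% = no enzyme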)). Settings: purified E. coli Lon protease, at 7.94 µM, stronger effect = higher value.
Sequence of Lon protease (Escherichia coli (strain K12)) (P0A9M0 whole entry, looked up): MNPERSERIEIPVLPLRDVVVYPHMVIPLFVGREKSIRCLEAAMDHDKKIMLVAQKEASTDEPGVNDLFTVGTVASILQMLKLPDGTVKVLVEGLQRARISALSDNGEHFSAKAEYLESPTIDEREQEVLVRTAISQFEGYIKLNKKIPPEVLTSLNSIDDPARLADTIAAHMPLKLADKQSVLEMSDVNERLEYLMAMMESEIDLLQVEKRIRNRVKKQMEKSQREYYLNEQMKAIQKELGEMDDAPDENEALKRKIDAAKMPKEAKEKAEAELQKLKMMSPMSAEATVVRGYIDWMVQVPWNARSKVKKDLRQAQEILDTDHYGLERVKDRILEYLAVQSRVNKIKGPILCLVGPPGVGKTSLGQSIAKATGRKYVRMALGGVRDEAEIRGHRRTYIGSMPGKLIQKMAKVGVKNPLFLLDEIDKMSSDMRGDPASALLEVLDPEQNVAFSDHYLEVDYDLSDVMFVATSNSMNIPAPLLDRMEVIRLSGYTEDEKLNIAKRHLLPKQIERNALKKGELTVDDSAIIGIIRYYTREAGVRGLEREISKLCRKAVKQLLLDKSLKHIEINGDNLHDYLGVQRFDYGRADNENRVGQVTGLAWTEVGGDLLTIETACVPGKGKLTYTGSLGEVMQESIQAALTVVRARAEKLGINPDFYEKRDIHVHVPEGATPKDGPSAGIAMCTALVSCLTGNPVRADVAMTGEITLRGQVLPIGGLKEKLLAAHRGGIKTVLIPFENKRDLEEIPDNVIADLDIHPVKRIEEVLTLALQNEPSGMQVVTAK

Compound	inhibition
N#CC1=C(N)OC2=C(C(=O)CCC2)C1C1CC=CCC1 (stereo not drawn)	20% (active)
O=[N+]([O-])c1cccc(C=NN=Cc2ccccc2O)c1	0.97%
Cc1ccc(C(=O)O)c(NC=O)c1OCc1ccccc1	-0.93%
COc1ccc(CCNC(=O)Cn2c(=O)n(CC3CCCO3)c(=O)c3ccccc32)cc1OC (stereo not drawn)	-3.69%
O=C(c1cccc(Br)c1)N1CCN(C2=NS(=O)(=O)c3ccccc32)CC1	-1.34%
NC(=O)c1nnsc1-c1ccc(-c2snnc2C(N)=O)cc1	1.17%
Cc1ccc2nc3c(cc(C(=O)NCCc4ccccc4)c(=N)n3CC3CCCO3)c(=O)n2c1 (stereo not drawn)	18.8% (active)
COc1ccc(-c2onc3ccc(C(C)=O)cc23)cc1	97% (active)
COc1cccc2sc(N(CCCN(C)C)C(=O)CCS(=O)(=O)c3ccccc3)nc12	22.5% (active)
COc1ccc(CCNC(=O)Nc2ccc3c(c2)c(=O)n(C)n3C)cc1OC	7.25%
O=C1C2C3C=CC(C4CC34)C2C(=O)N1/N=C/c1ccc(-c2ccccc2[N+](=O)[O-])o1 (stereo not drawn)	15.8% (active)
CC(=O)N1CC(C)c2scc(C)[n+]2-c2ccccc21 (stereo not drawn)	20.3%
C/C(=N\NC(=O)CCn1nc(C)cc1C)C(C)(C)C	-2.11%
CCNc1nc(N)nc(-c2cc(Cl)ccc2OC)n1	-13.4%
O=C(Nc1ccc(F)c(Cl)c1)C1CCN(S(=O)(=O)c2cccnc2)CC1	1.53%
COc1ccc(OC)c(NC(=O)N[C@H](Cc2ccccc2)C(=O)NN)c1	-10.1%
O=C1c2ccccc2C(=O)c2c1cccc2N1CCN(Cc2ccccc2)CC1	5.59%
Cc1nn(C)c(C)c1CN(C(=O)CCc1nnc(Cc2c[nH]c3ccccc23)o1)C(C)C	12.7%
COc1ccccc1C(=O)NCCC(=O)NC(C)CCc1ccccc1 (stereo not drawn)	2.26%
Cc1ccc(N(C(=O)c2sc(C)nc2C)C(C(=O)NC(C)(C)C)c2ccncc2)cc1 (stereo not drawn)	2.66%

Compound	inhibition
O=C(COC(=O)c1ccccc1C(=O)N1CCN(c2ccccc2)CC1)NCc1ccccc1	23% (active)
O=C(CSCc1ccc([N+](=O)[O-])cc1)Nc1cccc(C(=O)Nc2ccccc2C(=O)O)c1	-7.21%
CCOCCN(C=O)c1cccc(OC)c1	32.6% (active)
O=C(NCCOc1cccnc1)c1ccc(OC2CCN(Cc3ccccn3)CC2)cc1	6.74%
Cn1c(C(=O)OC(C(=O)NC2CCCCC2)c2ccccn2)cc2sccc21 (stereo not drawn)	2.24%
Cc1ccc(CCNC(=O)c2ccc3nc4ccccc4c(=O)n3c2)cc1	4.65%
Clc1ccccc1CSc1nnc(-c2ccco2)c(-c2ccco2)n1	41.5% (active)
COC(=O)Nc1ccc(S(=O)(=O)N2CCN(CCN3C(=O)C4C5C=CC(C5)C4C3=O)CC2)cc1 (stereo not drawn)	-1.58%
Cc1ccc(CNC(=O)CCN2C(=O)[C@@H]3Cc4ccccc4CN3C2=O)cc1	1.97%
C=CCSc1ccc(S(=O)(=O)N2CCN(C)CC2)cn1	2.87%
Cc1cc2nc3c(=O)n(Cc4ccccc4)c(=O)[nH]c3nc2cc1N	182% (active)
COCCCn1c(C(=O)NC2CCCCC2)cc2c(=O)n3cccc(C)c3nc21	-13.7%
O=C(Nc1ccn(Cc2ccccc2)n1)c1n[nH]c([N+](=O)[O-])c1Cl	1.99%
CC#CC[N+](C)(C)CCCCCC	11.3%
Cc1ccc(S(=O)(=O)CCC(=O)OCC(=O)N(C)Cc2ccccc2)cc1	5.85%
NC1=C([N+](=O)[O-])C(c2ccccc2)C2=C(CCCC2=O)O1 (stereo not drawn)	-4.86%
Cn1nc(C(F)(F)F)c2cc(NC(=O)OCC(C)(C)C)sc21	-3.72%
Cc1ccc(C(=O)OCC(=O)NCc2cc(C)c(O)c(C)c2)cc1S(=O)(=O)N1CCCCC1	-7.17%
CCCSc1ccc([C@H]2N[C@@](Cc3ccccc3)(C(=O)OC)[C@H]3C(=O)N(C)C(=O)[C@@H]23)cc1	22.2% (active)
O=C(C1=C(O)C(=O)N(Cc2ccccc2)C1c1cccnc1)c1ccco1 (stereo not drawn)	-4.41%

Compound	inhibition
CSc1ncccc1C(=O)Nc1nc2ccc(F)cc2s1	7.17%
CCOC(=O)c1cc2cc(OC)ccc2n1C1CCN(C)CC1	3.4%
CCc1ccc(CN2C(=O)c3ccccc3C2C(=O)NCC2CCCO2)cc1 (stereo not drawn)	-0.17%
O=C(COC(=O)CNS(=O)(=O)c1ccccc1)NC12CC3CC(CC(C3)C1)C2	-4.78%
CCc1cc2c(=O)c(-c3ccon3)c(N)oc2cc1OC	-12.2%
O=C1CCN(CCCc2ccccc2)CCN1CCO	1.45%
COCCn1c(SCC(=O)Nc2nc(C)cs2)nnc1C(C)C	6.46%
CC(C)(O)C1=C[N+](=O)CC=C1	-1.32%
CC(=O)NC(=S)Nc1ccc(NC(=S)NC(=O)c2ccc([N+](=O)[O-])cc2)cc1	21.3% (active)
CC(C)N1CCC(=NNc2ccc([N+](=O)[O-])cc2S(=O)(=O)N2CCOCC2)CC1	1.91%
Cc1ccc2cccc(S(=O)(=O)N3CCN(c4ccccc4F)CC3)c2n1	1.99%
COC(=O)c1ccccc1N=NNc1ccc([N+](=O)[O-])cc1	-9.1%
CCOC(=O)N1CCC(NC(=O)CCc2cn(C)c3ccccc23)CC1	-2.75%
C[C@]12C=CC(=O)C=C1CC[C@@H]1[C@@H]2C(=O)C[C@@]2(C)[C@H]1CC[C@]2(O)C(=O)CO	-2.3% and 1.49%
COc1ccc(S(=O)(=O)N2CCOCC2)cc1NC(=O)COc1ccccc1	-17.8%
CCCCn1c(=S)[nH]c2cc(S(=O)(=O)N3CCCCC3)ccc21	-10.8%
COc1cc2cc(CN(CCN3CCCC3)C(=O)Nc3ccccc3Cl)c(=O)[nH]c2cc1OC	-12.8%
Cc1cc(OCCN2CCCC2)cc(C(C)C)c1	3.29%
